Assay results: PubChem BioAssay AID1573 (National Center for Advancing Translational Sciences (NCATS), 2009)
Inconclusive results are not listed. Active and inactive are the calls of the source. The call rests on the fitted dose curve; in most records, active means well fitted inhibition curve with a large enough effect; inconclusive means small, poorly fitted or top-dose-only effect; inactive means no such curve, though single readings can be large or run the other way.

Biological target: Thyroid hormone receptor beta (Homo sapiens) (UniProt P10828)
Sequence (P10828 whole entry, looked up): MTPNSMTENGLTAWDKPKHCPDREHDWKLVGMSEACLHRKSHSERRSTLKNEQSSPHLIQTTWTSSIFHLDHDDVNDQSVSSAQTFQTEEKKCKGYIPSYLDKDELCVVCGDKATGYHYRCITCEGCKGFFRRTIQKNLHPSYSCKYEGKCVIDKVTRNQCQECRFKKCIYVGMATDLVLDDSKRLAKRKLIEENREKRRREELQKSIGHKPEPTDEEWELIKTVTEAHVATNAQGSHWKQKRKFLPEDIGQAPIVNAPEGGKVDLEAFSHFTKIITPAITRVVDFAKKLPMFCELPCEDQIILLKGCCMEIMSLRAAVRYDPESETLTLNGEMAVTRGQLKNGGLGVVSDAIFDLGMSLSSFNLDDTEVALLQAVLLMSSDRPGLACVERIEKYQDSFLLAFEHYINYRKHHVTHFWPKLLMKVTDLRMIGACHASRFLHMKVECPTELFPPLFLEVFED
Assay: Concentration Response Confirmation Assay for Inhibitors of the Interaction of Thyroid Hormone Receptor and Steroid Receptor Coregulator 2
Conditions: TRb LBD + Texas Red SRC2 peptide, fluorescence polarization, 5 h; series mostly up to 92.2 µM
Source text: NIH Molecular Libraries Probe Production Network [MLPCN] NIH Chemical Genomics Center [NCGC] MLPCN Grant: DK058080 Assay Provider: R. Kip Guy, St. Jude Children's Research Hospital NCGC Assay Overview: Thyroid receptor (TR) regulates many homeostatic processes including basal metabolism, cardiovascular function, body weight, and lipid trafficking. TR modulators are potential therapeutics for obesity and hyperlipidemias but current thyroid analogs have undesirable side effects, particularly cardiac stimulation. To identify inhibitors that specifically prevent the interaction of TR with the steroid receptor coregulator 2 (SRC2), a fluorescence polarization assay was screened. This assay detects interaction of the ligand-binding domain of human TRb with a Texas Red labeled SRC2 peptide, corresponding to a 20 amino acid region of the nuclear receptor interaction domain (Arnold et al., 2006). Small molecule inhibitors that block the interaction of TR and SRC2 are detected by a decrease in fluorescence polarization. This assay is a confirmation assay for AID 1469. Arnold, L. A.; Estebanez-Perpina, E.; Togashi, M.; Shelat, A.; Ocasio, C. A.; McReynolds, A. C.; Nguyen, P.; Baxter, J. D.; Fletterick, R. J.; Webb, P.; Guy, R. K. A high-throughput screening method to identify small molecule inhibitors of thyroid hormone receptor coactivator binding. Sci STKE 2006, p 13.
NCGC Assay Protocol Summary: For screening, 5 uL/well 0.6 uM TRb and 20 nM SRC2 Texas Red in protein buffer (20mM Tris hydrochloride, 100mM NaCl, 10% glycerol, 1mM EDTA, 0.01% NP-40, 1mM DTT, 1uM T3 and 5% DMSO) was dispensed into black solid 1536-well plates (Grenier) using a solenoid-based dispenser. Following transfer of 23 nL compound or DMSO vehicle by a pin tool, the plates were centrifuged 15 s at 1000 RPM and incubated 5 hr at ambient temperature. The plates were read by an Envision (Perkin Elmer) to detect fluorescence polarization of SRC2 Texas Red (555 nm excitation and 632 nm emission). Data were normalized to unbound (all components except TRb) and bound SRC2 Texas Red controls. In this assay, we provide % activity data for each concentration as well as potencies for the active compounds. Keywords: NIH Roadmap, MLPCN, MLI, MLSMR, qHTS, NCGC, qHTS, thyroid hormone receptor, steroid receptor coactivator, fluorescence polarization

Potency, inactive:
Cc1cc2ccccc2n1CCNC(=O)C(C)Oc1ccccc1 (stereo not given), Cn1c(NNC(=O)c2c(F)cccc2F)cc(=O)n(C)c1=O, Cn1cc[nH]c1=S, CN(CCO)c1nc(N)c2c(N)nc3c(c2c1C#N)CC(=O)N3C1CCCC1, Nc1cc(-c2ccncc2)c[nH]c1=O, CCCc1cc(=O)[nH]c(=S)[nH]1, O=C1CCCC(O)=C1N=Nc1cccc(S(=O)(=O)N2CCOCC2)c1, Cc1cccc(S(=O)(=O)c2cn(Cc3ccccc3)c3cc(N4CCC(C)CC4)c(F)cc3c2=O)c1, Nc1cc(-c2ccccc2)c[nH]c1=O, O=c1cc(C23CC4CC(CC(C4)C2)C3)[nH][nH]1, O=C(Nc1nc2ccc(Cl)cc2s1)c1ccc(N2CCCCC2)c([N+](=O)[O-])c1, CN1N=C(C(C)(C)C)CC1=O, Cc1cccc(Cn2c(C(=O)OC(C)C)cc3c2ccn3C)c1, Cn1c(=O)[nH]c2nnc(-c3ccc(Cl)c(Cl)c3)nc2c1=O, Cc1ccc(OC(=S)Nc2ccc(O)cc2)cc1, Cc1nnc(SCC(=O)Nc2ccc(N(C)C)cc2)[nH]c1=O, CCCCCCN=CC1=C(O)CC(C)(C)CC1=O

Potency, active:
O=C(O)C1C2C=CC(O2)C1C(=O)Nc1ccc(S(=O)(=O)N2CCc3ccccc32)cc1 (stereo not given) 39.8 µM, Cc1nc2ccccc2n2c(O)c(CC(=O)O)cc12 35.5 µM, CN1CCc2ccc3c4c2[C@]1(C)Cc1cccc(c1-4)OCO3 89.1 µM, Cc1ccccc1Nc1cc2ccccc2c(=O)[nH]1 15.8 µM, C=CCNC(=O)/C(C#N)=C/c1c(C)nn(-c2ccc(Cl)cc2)c1Cl 17.8 µM, COc1cc(/C=C(\C#N)C(=O)NCC2CCCO2)ccc1OCCC(C)C (stereo not given) 35.5 µM, COc1cc(C(c2c(C)[nH][nH]c2=O)c2c(C)[nH][nH]c2=O)ccc1OC(=O)c1cccc(C)c1 31.6 µM, O=C(O)/C=C/C(=O)Nc1ccc(OC(F)(F)F)cc1Br 50.1 µM, O=C(O)/C=C/C(=O)Nc1ccc(SC(F)(F)C(F)(F)C(F)(F)F)cc1 7.94 µM, Cc1cc(N=Cc2c(O)ccc3ccccc23)no1 28.2 µM, CCCCOc1ccc(C(=O)CCN2CCCCC2)cc1 5.01 µM, CCCCOc1ccc(C(=O)CCN2CCOCC2)cc1 5.01 µM, O=c1[nH]c(Nc2ccccc2)cc2ccccc12 35.5 µM, Oc1ccc2ccccc2c1/C=N/c1nc2c(s1)CCCC2 28.2 µM, C=CCNC(=O)/C(C#N)=C\c1cc(Cl)c(OCC)c(OC)c1 35.5 µM, Oc1ccc2ccccc2c1C=NC12CN3CCN(CN(C3)C1)C2 28.2 µM, COn1c2c(c3c4nonc4ccc31)CCCC2 35.5 µM, Oc1ccc2ccccc2c1/C=N/c1nccs1 31.6 µM, COc1ccc(-c2nc(CS(=O)CC(=O)NCc3ccccn3)c(C)o2)cc1 (stereo not given) 35.5 µM, O=C(NNc1cc(N2CCOCC2)nc(N2CCOCC2)n1)c1ccc([N+](=O)[O-])cc1 20 µM, C=CC(=O)OCCOc1ccccc1 112 µM, CS(=O)(=O)c1ccc(C(=O)OCC(=O)NC(=O)C2CCCCC2)cc1[N+](=O)[O-] 10 µM, O=C(NNc1cc(N2CCOCC2)nc(N2CCOCC2)n1)c1ccc(Cl)c(Cl)c1 31.6 µM
